A short description of test [1]: qHTS assay to identify aromatase inhibitors - cell viability counter screen (AID 743084).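 Further: cells stimulated with testosterone during compound exposure; nearly all actives have a fitted effect of over 55% in size.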 Further: potency means the concentration at half of the fitted maximal effect.
Test [2] addresses Peroxisome proliferator-activated receptor gamma (Homo sapiens) (UniProt P37231). Briefly: qHTS assay to identify small molecule agonists of the peroxisome proliferator-activated receptor gamma (PPARg) signaling pathway (AID 743094; active means well fitted activation curve with a large enough effect in the signal ratio in the repeat runs, not every such curve was filed as active; the % refers to the signal ratio). The method, boiled down:
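Agonism was assessed in a beta-lactamase reporter system, HEK293H cells with a stably integrated UAS-bla construct under PPARg control; the 17 h treatment at 37C preceded a 1 h room-temperature FRET substrate read.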
For orientation: In qHTS, concentration-response curves come from the screen itself.

Test [3] is described as follows: qHTS assay to identify small molecule antagonists of the peroxisome proliferator-activated receptor gamma (PPARg) signaling pathway - cell viability counter screen (AID 743194). Further: nearly all actives have a fitted effect of over 55% in size. The method, boiled down: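 Viability was measured as CellTiter-Glo luminescence in GeneBLAzer PPARg UAS-bla HEK293H cells. These cells had been exposed 17 h at 37 C to compounds together with rosiglitazone at 50 nM final, with the beta-lactamase readout taken in the same wells.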

Test [4] can be described thus: qHTS assay for small molecule agonists of the antioxidant response element (ARE) signaling pathway - cell viability counter screen (AID 743203; calls by dose curve; further: nearly all actives have a fitted effect of over 55% in size). In short, it runs like this: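 ATP content via CellTiter-Glo luminescence served as the viability measure. Cells: ARE-bla HepG2, 2,000 per well. Exposure: 16 hrs, 37C/5% CO2.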
Test [5] is described as follows: qHTS assay for small molecule activators of the heat shock response signaling pathway - cell viability counter screen (AID 743209). Further: nearly all actives have a fitted effect of over 50% in size. In short, it runs like this:
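Compounds dissolved in DMSO were added to overnight-plated HSE-bla HeLa cells and left 5 h at 37 C. Cell viability was quantified by luminescence using CellTiter-Glo.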

Test [6] in a line: qHTS assay for small molecule activators of the heat shock response signaling pathway (AID 743210; active means well fitted activation curve with a large enough effect in the signal ratio in the repeat runs, with a control signal flat, not every such curve was filed as active; the % refers to the signal ratio;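 further: HeLa cells with beta-lactamase reporter driven by heat shock elements; series mostly up to about 63 µM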). In short, it runs like this: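 Fluorescence from a cleaved B/G FRET substrate (2.5 h, room temp) reports HSE-driven beta-lactamase in HeLa cells treated 5 h at 37 C with DMSO-dissolved compounds.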
Test [7] can be described thus: qHTS assay to identify small molecule agonists of the peroxisome proliferator-activated receptor delta (PPARd) signaling pathway - cell viability counter screen (AID 743211). Further: nearly all actives have a fitted effect of over 55% in size. The method, boiled down: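 HEK293H PPARd-bla, 3000 cells/well; 5 h preincubation 37C/5% CO2; cpd in DMSO, 17 h 37C; B/G FRET substrate 2 h RT; CellTiter-Glo 30 min RT, luminescence.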
In test [8] the target is Peroxisome proliferator-activated receptor delta (Homo sapiens) (UniProt Q03181). Nature of the test: qHTS assay to identify small molecule agonists of the peroxisome proliferator-activated receptor delta (PPARd) signaling pathway (AID 743212; calls by dose curve). In short, it runs like this:
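Steps: seed PPARd-bla HEK293H cells; incubate 5 h, 37 C, 5% CO2; add compounds in DMSO; incubate, 37 C; add LiveBLAzer B/G FRET substrate; hold 2 h at room temperature; measure fluorescence.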

Test [9] is described as follows: qHTS assay to identify small molecule antagonists of the peroxisome proliferator-activated receptor delta (PPARd) signaling pathway - cell viability counter screen (AID 743213). Further: nearly all actives have a fitted effect of over 50% in size. The method, boiled down: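 Agonist-stimulated (L165041, 300 nM final) HEK293H PPARd UAS-bla cells are exposed to compounds for 17 h at 37 C, and ATP-based luminescence (CellTiter-Glo) from the same wells reports cytotoxicity.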

The target of test [10] is Peroxisome proliferator-activated receptor delta (Homo sapiens) (UniProt Q03181). Briefly: qHTS assay to identify small molecule antagonists of the peroxisome proliferator-activated receptor delta (PPARd) signaling pathway (AID 743215; active means well fitted inhibition curve with a large enough effect in the signal ratio in the repeat runs, not every such curve was filed as active; the % refers to the signal ratio; further: series mostly up to about 62 µM). In short, it runs like this:
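Here, a reporter line (HEK293H, beta-lactamase under a UAS) measures PPARd signaling. Compounds are tested against agonist L165041 at 300 nM final concentration over 17 h at 37 C, with fluorescence read after substrate.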

Test [11] is described as follows: qHTS assay to identify small molecule agonists of the farnesoid-X-receptor (FXR) signaling pathway - cell viability counter screen (AID 743218). Further: nearly all actives have a fitted effect of over 45% in size. In short, it runs like this: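 Quantitative HTS counter screen measuring ATP-based viability via CellTiter-Glo luminescence in HEK 293T cells carrying a UAS-driven beta-lactamase reporter, after 16 h compound exposure at 37 C.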

Test [12] can be described thus: qHTS assay to identify small molecule antagonists of the farnesoid-X-receptor (FXR) signaling pathway - cell viability counter screen (AID 743221; active means well fitted cell-killing curve with a large enough effect in the repeat runs, not every such curve was filed as active; further: nearly all actives have a fitted effect of over 50% in size). In short, it runs like this: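 Luminescence from CellTiter-Glo measures cytotoxicity in GeneBLAzer FXR-UAS-bla HEK 293T cells. Cells were exposed to compounds with 50 uM chenodeoxycholic acid (final) for 16 h at 37 C, in wells also used for the reporter readout.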

The target of test [13] is Vitamin D3 receptor (Homo sapiens) (UniProt P11473). Briefly: qHTS assay to identify small molecule antagonists of the vitamin D receptor (VDR) signaling pathway (AID 743223; active means well fitted inhibition curve with a large enough effect in the signal ratio in the repeat runs, not every such curve was filed as active; the % refers to the signal ratio). The method, boiled down:
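Antagonist mode uses 1alpha,25-dihydroxyvitamin D3 at 3 nM final as stimulus. VDR-bla cells receive compounds in DMSO, incubate 16 h at 37C, then a beta-lactamase FRET substrate for 2 h at room temperature before fluorescence measurement.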

In test [14] the target is Aryl hydrocarbon receptor (Homo sapiens) (UniProt P35869). Briefly: qHTS assay to identify small molecule that activate the aryl hydrocarbon receptor (AhR) signaling pathway (AID 743085). Further: nearly all actives have a fitted effect of over 15% in size. Further: potency means the concentration at half of the fitted maximal effect.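 On activation: HG2L7.5c1 human HepG2 liver cells with stably integrated DRE-driven firefly reporter; series mostly up to about 70 µM.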 In short, it runs like this:
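Cell line HG2L7.5c1 (human hepatoma, 20× DRE-luc). Plated, 5 h 37C, compound/DMSO added, 24 h 37C. CellTiter-Fluor 30 min 37C → fluorescence; then ONE-Glo 30 min RT → luminescence.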

Test [15] in a line: qHTS assay to identify small molecule that activate the aryl hydrocarbon receptor (AhR) signaling pathway - cell viability counter screen (AID 743086).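 Further: HepG2 liver cells carrying the AhR DRE luciferase reporter; series mostly up to about 70 µM; nearly all actives have a fitted effect of over 45% in size.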 In short, it runs like this:
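Cytotoxicity counter screen: CellTiter-Fluor signal (30 min, 37 C) in 4000 HepG2 cells/well carrying the DRE-luciferase reporter, following 24 h compound exposure at 37 C.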

Test [16] can be described thus: qHTS assay for small molecule agonists of the antioxidant response element (ARE) signaling pathway (AID 743202; active means well fitted activation curve with a large enough effect in the signal ratio in the repeat runs, not every such curve was filed as active; the % refers to the signal ratio). In short, it runs like this: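 Beta-lactamase reporter activity, read as fluorescence intensity, reflects ARE/Nrf2 pathway induction in HepG2 cells after 16 h compound exposure at 37 C; substrate loading was 2 h at room temperature.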
In test [17] the target is Bile acid receptor (Homo sapiens) (UniProt Q96RI1). Nature of the test: qHTS assay to identify small molecule antagonists of the farnesoid-X-receptor (FXR) signaling pathway (AID 743217; active means well fitted inhibition curve with a large enough effect in the signal ratio in the repeat runs, not every such curve was filed as active; the % refers to the signal ratio). The method, boiled down: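 Test compounds are pin-transferred onto FXR-bla HEK 293T cells, then chenodeoxycholic acid is added at 50 uM final. After 16 h at 37 °C, LiveBLAzer B/G substrate is applied for 2 h at room temperature and fluorescence read.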
Bile acid receptor (Homo sapiens), sequence (Q96RI1 whole entry, looked up): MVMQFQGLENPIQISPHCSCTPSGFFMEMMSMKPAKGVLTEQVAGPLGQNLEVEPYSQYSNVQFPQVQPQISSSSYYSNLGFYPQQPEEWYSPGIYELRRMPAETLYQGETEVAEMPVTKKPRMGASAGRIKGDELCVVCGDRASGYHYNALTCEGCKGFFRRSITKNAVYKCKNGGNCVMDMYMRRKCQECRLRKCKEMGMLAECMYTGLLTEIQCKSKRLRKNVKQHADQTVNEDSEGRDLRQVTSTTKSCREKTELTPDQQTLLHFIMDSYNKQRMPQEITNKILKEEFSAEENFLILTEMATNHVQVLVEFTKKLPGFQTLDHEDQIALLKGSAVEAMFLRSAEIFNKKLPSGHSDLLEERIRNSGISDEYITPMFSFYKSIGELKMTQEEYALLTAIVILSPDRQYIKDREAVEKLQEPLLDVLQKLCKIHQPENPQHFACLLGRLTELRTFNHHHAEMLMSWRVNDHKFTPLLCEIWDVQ

Test [18] has the same target. Nature of the test: qHTS assay to identify small molecule agonists of the farnesoid-X-receptor (FXR) signaling pathway (AID 743220; active means well fitted activation curve with a large enough effect in the signal ratio in the repeat runs, not every such curve was filed as active; the % refers to the signal ratio). The method, boiled down:
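FXR-UAS-bla HEK 293T cells carrying a UAS-driven beta-lactamase reporter were plated for 5 h at 37C/5% CO2, then exposed to DMSO-dissolved Tox21 10K compounds for 16 h at 37C. A LiveBLAzer B/G FRET substrate was loaded for 2 h at room temperature before fluorescence reading.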

Test [19] deals with Vitamin D3 receptor (Homo sapiens) (UniProt P11473). Briefly: qHTS assay to identify small molecule agonists of the vitamin D receptor (VDR) signaling pathway (AID 743222; calls by dose curve). The method, boiled down: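 Tox21 cell reporter format: VDR-bla line, 16 h compound exposure in 5% CO2 at 37C, then fluorescence intensity after 2 h with LiveBLAzer B/G FRET substrate.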
Vitamin D3 receptor (Homo sapiens), sequence (P11473 whole entry, looked up): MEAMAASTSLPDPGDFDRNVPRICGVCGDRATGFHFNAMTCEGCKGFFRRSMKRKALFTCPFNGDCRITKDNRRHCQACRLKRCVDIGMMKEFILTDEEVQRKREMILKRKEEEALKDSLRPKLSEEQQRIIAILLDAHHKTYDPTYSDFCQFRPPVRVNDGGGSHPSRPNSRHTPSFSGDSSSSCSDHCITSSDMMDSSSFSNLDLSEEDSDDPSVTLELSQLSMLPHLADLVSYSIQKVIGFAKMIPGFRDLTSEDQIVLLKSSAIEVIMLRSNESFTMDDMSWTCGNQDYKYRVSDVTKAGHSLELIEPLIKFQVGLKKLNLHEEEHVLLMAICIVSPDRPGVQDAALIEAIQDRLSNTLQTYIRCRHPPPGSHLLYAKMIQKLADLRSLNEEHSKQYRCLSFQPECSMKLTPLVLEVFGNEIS
Test [20] addresses Peroxisome proliferator-activated receptor gamma (Homo sapiens) (UniProt P37231). Briefly: qHTS assay to identify small molecule antagonists of the peroxisome proliferator-activated receptor gamma (PPARg) signaling pathway (AID 743191; calls by dose curve; further: nearly all actives have a fitted effect of over 30% in size; further: potency means the concentration at half of the fitted maximal effect). In short, it runs like this:
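Beta-lactamase reporter under UAS control in HEK293H PPARg-bla cells; compound treatment 17 h at 37C. Read-out: fluorescence intensity after 1 h room-temperature incubation with LiveBLAzer B/G FRET substrate.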

Structures are written as SMILES. Results filed as inconclusive are left out. The source made the active and inactive calls. Unless noted, the call rests on the fitted dose curve; in most records, active means well fitted curve in the direction sought with a large enough effect in the repeat runs; inconclusive means weak or mixed curves; inactive means no such curve, though single readings can be large; an effect the other way counts as inactive or inconclusive.

Aryl hydrocarbon receptor (Homo sapiens), sequence (P35869 whole entry, looked up): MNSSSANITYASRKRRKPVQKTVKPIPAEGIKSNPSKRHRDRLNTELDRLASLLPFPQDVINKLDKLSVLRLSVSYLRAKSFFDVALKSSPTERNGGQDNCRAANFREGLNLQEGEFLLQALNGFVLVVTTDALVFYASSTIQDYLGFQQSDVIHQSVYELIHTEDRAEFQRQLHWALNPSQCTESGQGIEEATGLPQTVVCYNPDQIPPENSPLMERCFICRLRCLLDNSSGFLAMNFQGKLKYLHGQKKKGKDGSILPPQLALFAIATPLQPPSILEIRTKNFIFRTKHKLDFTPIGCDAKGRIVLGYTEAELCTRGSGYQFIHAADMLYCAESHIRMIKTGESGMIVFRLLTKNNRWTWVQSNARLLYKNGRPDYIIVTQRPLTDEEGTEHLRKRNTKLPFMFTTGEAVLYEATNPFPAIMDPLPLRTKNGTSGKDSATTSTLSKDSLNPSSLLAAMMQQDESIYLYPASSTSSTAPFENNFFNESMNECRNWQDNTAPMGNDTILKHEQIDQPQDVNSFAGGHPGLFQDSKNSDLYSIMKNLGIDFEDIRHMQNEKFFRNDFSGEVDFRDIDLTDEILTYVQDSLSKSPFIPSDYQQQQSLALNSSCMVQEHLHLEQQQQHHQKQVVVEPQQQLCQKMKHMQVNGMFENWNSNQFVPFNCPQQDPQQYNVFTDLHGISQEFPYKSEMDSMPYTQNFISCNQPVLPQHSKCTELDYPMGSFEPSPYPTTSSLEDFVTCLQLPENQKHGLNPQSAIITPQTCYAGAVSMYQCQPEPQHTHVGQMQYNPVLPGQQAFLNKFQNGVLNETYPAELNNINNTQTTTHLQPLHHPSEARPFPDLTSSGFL
Peroxisome proliferator-activated receptor delta (Homo sapiens), sequence (Q03181 whole entry, looked up): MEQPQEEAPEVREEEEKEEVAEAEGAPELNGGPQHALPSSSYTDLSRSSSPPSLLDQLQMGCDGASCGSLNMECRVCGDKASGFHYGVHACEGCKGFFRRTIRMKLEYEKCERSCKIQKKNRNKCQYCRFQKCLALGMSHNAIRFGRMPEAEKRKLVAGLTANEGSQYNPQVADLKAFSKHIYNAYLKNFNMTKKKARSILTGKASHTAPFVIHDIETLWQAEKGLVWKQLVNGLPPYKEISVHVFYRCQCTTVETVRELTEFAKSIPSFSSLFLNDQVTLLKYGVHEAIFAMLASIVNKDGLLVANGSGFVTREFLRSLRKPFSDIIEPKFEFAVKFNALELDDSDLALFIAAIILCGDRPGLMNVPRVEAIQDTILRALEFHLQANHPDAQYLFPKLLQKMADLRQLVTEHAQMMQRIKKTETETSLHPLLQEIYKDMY
Peroxisome proliferator-activated receptor gamma (Homo sapiens), sequence (P37231 whole entry, looked up): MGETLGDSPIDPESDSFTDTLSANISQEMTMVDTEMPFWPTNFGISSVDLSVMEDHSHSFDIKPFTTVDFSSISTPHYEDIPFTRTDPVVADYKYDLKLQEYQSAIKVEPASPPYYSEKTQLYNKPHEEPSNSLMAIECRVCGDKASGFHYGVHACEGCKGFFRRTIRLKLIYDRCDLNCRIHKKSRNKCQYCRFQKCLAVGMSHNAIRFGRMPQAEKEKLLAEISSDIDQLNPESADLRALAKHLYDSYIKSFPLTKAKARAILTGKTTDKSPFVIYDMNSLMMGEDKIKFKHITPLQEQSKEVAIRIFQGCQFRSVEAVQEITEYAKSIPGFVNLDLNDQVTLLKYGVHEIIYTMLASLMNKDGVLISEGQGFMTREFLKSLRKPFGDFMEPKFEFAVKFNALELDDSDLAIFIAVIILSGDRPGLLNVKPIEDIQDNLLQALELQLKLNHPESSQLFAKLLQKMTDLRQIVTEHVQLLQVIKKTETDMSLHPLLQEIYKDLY

With `O=c1[nH]nc(-c2ccc([N+](=O)[O-])o2)o1`, the Potency in test [1] is 30.6 µM (active). Also, the Potency entry in test [2], in test [3], in [4], in test [7], in test [8] and in test [9] was “inactive” in each case. Besides, the Potency result in [11] and in test [12] was “inactive” throughout. Further, the molecule was called inactive in test [5], in [6], in test [10] and in test [13].

Turning to `Cc1ccc(NC(=O)c2ccc(CN3CCN(C)CC3)cc2)cc1Nc1nccc(-c2cccnc2)n1`, the Potency in [14] is 21.1 µM (active). Further, the Potency result in [2], in test [3], in test [4], in test [11] and in test [12] was “inactive” in each case. Also, the outcome in test [5] and in test [6] was inactive.

`CC(=O)S[C@H](C(=O)N[C@H]1Cc2ccccc2[C@H]2CCC[C@@H](C(=O)O)N2C1=O)C(C)C`: the Potency entry in [1], in test [15], in test [16], in test [4], in [7] and in test [9] was “inactive” each time. Besides, the Potency result in [11] and in test [12] was “inactive” each time. Also, the call in test [5], in test [6], in test [17], in test [18], in [19] and in [13] was inactive.

`CCc1c(C)[nH]c2c1C(=O)C(CN1CCOCC1)CC2` (centres undefined): the Potency result in [15], in test [16], in test [4], in test [8], in [9] and in test [11] was “inactive” each time. In addition, the Potency result in test [12] was “inactive”. Besides, the result in test [5], in test [10], in [17], in test [18], in [19] and in [13] was inactive.

For the molecule `CC(CC(C#N)(c1ccccc1)C(C)C)N(C)C` (centres undefined), the Potency result in [20], in [3], in test [16], in test [4], in test [7] and in [9] was “inactive” each time. The Potency entry in [11] and in test [12] was “inactive” in each case. Also, the outcome in [5], in [6], in [17] and in [18] was inactive.

In the case of `O=Cc1ccc(Cl)c([N+](=O)[O-])c1`, the Potency result in test [14], in test [15], in [2], in test [20], in test [3] and in test [4] was “inactive” in each case. Moreover, the Potency result in test [8], in test [9], in test [11] and in test [12] was “inactive” each time. Further, the result in test [10], in test [18] and in [19] was inactive.

As for `Nc1ccccc1Nc1ccccc1`, the Potency in [14] is 54.6 µM (active); in [20], 43.8 µM (active). Also, the Potency entry in [15], in [7], in [9], in test [11] and in test [12] was “inactive” in each case. In test [5], the call was inactive.

`CCC(C)C1N=C(C)C(C)S1` (centres undefined): the Potency result in [15], in test [3], in test [16], in test [4], in [7] and in [8] was “inactive” throughout. Also, the Potency result in [9], in [11] and in test [12] was “inactive” in each case. Besides, the outcome in [5], in test [6] and in test [10] was inactive.

As to `CCc1cnc(C(=O)O)c(C(=O)O)c1`, the Potency result in test [14], in test [15], in test [2], in test [20], in [16] and in test [4] was “inactive” in each case. Besides, the Potency result in test [7], in test [8], in [9], in test [11] and in [12] was “inactive” in each case. Besides, the call in test [5], in test [6] and in test [13] was inactive.

Take `CC(=O)Nc1ccccc1O`: the Potency result in [1], in test [15], in test [4], in [7], in test [9] and in [11] was “inactive” throughout. Also, the molecule was classed as inactive in [5], in [6], in [17], in [18], in test [19] and in test [13].
